Laboratory results published in PMC4552634, “A New Set of Chemical Starting Points with Plasmodium falciparum Transmission-Blocking Potential for Antimalarial Drug Discovery” (PLoS ONE, 2015).
Screen size: about 13,000 compounds; about 3,200 (25%) showed an effect of 50% or more. The list shows a part of the results. Square brackets hold non-standard residues; d marks the D form. Peptide text beside a SMILES is read from it. * marks the point of attachment. Butanoyl(4-(4-HOPh)) = O=C(CCCc1ccc(O)cc1)*

test system: P. falciparum stage V gametocytes; parameters: BacTiter-Glo ATP luminescence viability of purified stage V gametocytes in 384-well plates, per cent inhibition versus DMSO; conditions: 48 h, 5 µM; inhibitor

| Compound | % Inhibition |
| --- | --- |
| CON=Cc1ccn(-c2ccc(O)c3c2C[C@H]2C[C@H]4[C@H](N(C)C)C(=O)C(C(N)=O)=C(O)[C@@]4(O)C(=O)C2=C3O)c1 [TCMDC-138646] | 4.088% |
| O=C(Nc1nc(-c2ccccn2)cs1)c1ccc(Br)s1 [TCMDC-123868] | 65.77% |
| N#Cc1cccc(-c2cccc(C(=O)NC3CCC(CCN4CCc5ccc(C#N)cc5CC4)CC3)c2)c1 (stereo not drawn) [TCMDC-139681] | -20.07% |
| Clc1ccc(CNc2nc(NCCc3cnc[nH]3)nc(Nc3ccc4c(c3)OCO4)n2)cc1 [TCMDC-139740] | 19.01% |
| COc1ccc(CCN(C)CCOc2ccc(NC(=O)c3cccc4cc5ccccc5nc34)cc2)cc1OC [TCMDC-132112] | -28.68% |
| CC(C)NCc1cccc(-c2ccc(-c3nc4ccccc4[nH]3)cc2)c1 [TCMDC-132746] | 23.3% |
| CNCC(C)(C)c1nc(-c2ccc(Cl)c(O)c2)c(-c2ccncc2)[nH]1 [TCMDC-140762] | -81.65% |
| CC(NC(C)(C)C)C(O)c1ccc(Cl)c(C(F)(F)F)c1 (stereo not drawn) [TCMDC-137910] | -2.927% |
| CCc1ccc(-n2c(=O)c3cccnc3n2CC(=O)NC2CCCC2)cc1 [TCMDC-125158] | -2.653% |
| COc1ccc2nccc([C@@H](O)CN3CCC(NCc4cc5oc(=O)[nH]c5cc4F)CC3)c2c1 [TCMDC-141140] | 3.08% |
| Cc1ccc(CCOCCCCCNCC(O)c2cc(Cl)c(N)c(Cl)c2)cc1 (stereo not drawn) [TCMDC-132077] | 0.6115% |
| Nc1c(Cl)cc(C(O)CNCCCCCOCCCc2ccc(O)c3ncccc23)cc1Cl (stereo not drawn) [TCMDC-132088] | 115.2% |
| Nc1ncc(-c2ccsc2)c2ccc(-c3ccc4cn[nH]c4c3)cc12 [TCMDC-135299] | 100.9% |
| COc1cc2c(cc1C(F)(F)F)N(C(=O)Nc1cc(-c3ccncc3)cc(-c3cccnc3)c1)CC2 [TCMDC-139040] | -15.72% |
| COc1ccc(CCN(C)CCCOc2ccc(NC(=O)c3cccc4c(=O)c5ccccc5[nH]c34)cc2)cc1OC [TCMDC-132116] | 43.65% |
| CCC(C)CN1CCN(c2cc(NC(=O)c3cccs3)ccn2)C(C)C1 (stereo not drawn) [TCMDC-134995] | 14.25% |
| CC1(C)CN(CCC2CCC(NC(=O)/C=C/c3ccc(F)cc3F)CC2)Cc2ccc(C#N)cc21 (stereo not drawn) [TCMDC-139504] | 4.044% |
| COC(=O)c1ccc(CN2CCC(N(Cc3cccc(Oc4ccccc4)c3)S(=O)(=O)c3ccc(NC(C)=O)cc3)CC2)cc1 [TCMDC-139500] | -7.518% |
| O=C(Nc1ccc(-c2cccc(-c3nc4ccc(F)cc4[nH]3)c2)cc1)Nc1ccc(Cl)c(Cl)c1 [TCMDC-133282] | -9.249% |
| CN1CCN(c2cc3c(cc2Cl)CCN3C(=O)Nc2ccc(NC(=O)c3ccc(C(F)(F)F)cc3)cc2)CC1 [TCMDC-139270] | -10.1% |
| NCc1ccc(-c2ccc3c(N)nccc3c2)cc1 [TCMDC-133718] | 107.3% |
| CCn1ncc(Cl)c1CN(C)S(=O)(=O)c1ccc2ccccc2c1 [TCMDC-124904] | 17.76% |
| CCCN(CCC)CCCNc1ccc(C(=O)Nc2ccc(OCC)cc2)cc1[N+](=O)[O-] [TCMDC-125691] | 12.73% |

| Compound | % Inhibition |
| --- | --- |
| c1cc(CNCCN2CCNCC2)cc(-c2ccc(-c3nc4ccccc4[nH]3)cc2)c1 [TCMDC-132861] | 85.05% |
| O=C(/C=C/c1ccc(Cl)c(Cl)c1)NCCCCCCN1CCN(C(=O)Nc2ccc(Cl)c(Cl)c2)CC1 [TCMDC-135835] | 30.42% |
| O=C(/C=C/c1ccccc1Cl)NC1CCC(CN2CCC(c3c[nH]c4ccncc34)CC2)CC1 (stereo not drawn) [TCMDC-140110] | 79.76% |
| CC(=O)Nc1ccc(C#Cc2ccc(-c3c(C)[nH]c(C)c(Cl)c3=O)cc2)cc1 [TCMDC-135653] | 34.03% |
| COc1ccc2nccc([C@@H](O)CN3CCC(NCc4nc5c(cc4Cl)OCC(=O)N5)C(F)C3)c2c1 (stereo partly drawn) [TCMDC-141722] | 15.19% |
| CC(=O)Nc1cccc(C(=O)Nc2ccc(-c3cccc(-c4nc5ccc(F)cc5[nH]4)c3)cc2)c1 [TCMDC-132135] | -4.902% |
| CN1CCN(c2cccc(-c3nnc(-c4ccc(OCC(=O)NCc5cccc(C(F)(F)F)c5)c([N+](=O)[O-])c4)o3)c2)CC1 [TCMDC-134941] | -68.92% |
| CC(C)c1ccc(NC(=O)c2ccc(C(=O)NC3CCN(Cc4ccsc4)C3)cc2)cc1 (stereo not drawn) [TCMDC-136745] | -11.55% |
| Cc1cc(F)ccc1Oc1nc(Nc2ccc(N3CCOCC3)c(F)c2)nc2c1S(=O)(=O)CCC2 [TCMDC-135096] | 20% |
| O=C(Nc1ccc(Cl)cc1)c1cc(Cl)ccc1NC(=O)C1(c2ccc(Cl)cc2)CCCC1 [TCMDC-136643] | -21.36% |
| COc1cccc(NC(=O)NC2CCN(c3ccnc(Nc4ccc(F)cc4)n3)C2)c1 (stereo not drawn) [TCMDC-133602] | -32.07% |
| O=C(Nc1ccc2c(c1)CN(Cc1ccc(N3CCCC3)o1)CCC2)c1cncs1 [TCMDC-134724] | -13.68% |
| Cc1cccc2[nH]c(-c3ccc(-c4cccc(NC(=O)C(C)CN5CCN(C)CC5)c4)cc3)nc12 (stereo not drawn) [TCMDC-137144] | 36.55% |
| CC(Cc1ccc(OCc2ccccc2)cc1)NCC(O)c1cccc(Cl)c1 (stereo not drawn) [TCMDC-131473] | 11.58% |
| COc1ccc2nccc([C@@H](O)CN3CCC(NC(=O)c4ccc5nc(-n6cccc6)sc5c4)CC3)c2c1 [TCMDC-141027] | -24.62% |
| COc1cc(OCCCCCCON2C(N)=NC(N)=NC2(C)C)cc(OC)c1OC [TCMDC-131371] | 3.006% |
| Cn1ccnc1CNC(=O)c1ccc(-c2cccc(-c3nc4cc(F)ccc4[nH]3)c2)cc1 [TCMDC-132354] | -5.334% |
| Cc1cnc(NCC2CCCCC2)nc1N[C@@H](CO)C(=O)Nc1ccccc1 [TCMDC-134859] | -15.9% |
| CC(Cc1ccc(CSC(C)C)cc1)NCC(O)c1cccc(Cl)c1 (stereo not drawn) [TCMDC-131525] | 23.17% |
| CC(C)N1CCN(C(CN2CCN(CCCOc3cccc(-c4ccccc4)c3)CC2)c2ccc(F)cc2)CC1 (stereo not drawn) [TCMDC-135498] | 62.15% |
| CC(O)C1CCCCN1C(=O)c1cccc(-c2ccc(-c3nc4cc(C(F)(F)F)ccc4[nH]3)cc2)c1 (stereo not drawn) [TCMDC-132334] | -28.97% |
| CCNc1cc(C)nc(Nc2ccc(F)cc2)n1 [TCMDC-134008] | 39.4% |
| O=C(Nc1cccc(-c2cccc(-c3nc4ccc(F)cc4[nH]3)c2)c1)c1csnn1 [TCMDC-136899] | 16.2% |

| Compound | % Inhibition |
| --- | --- |
| S=C(Nc1ccccc1Cl)NC1CCC(CN2CCC(c3c[nH]c4ccccc34)CC2)CC1 (stereo not drawn) [TCMDC-140179] | 20.48% |
| N#Cc1cccc(NC(=O)Nc2ccc(-c3csc(-c4nc5ccccc5[nH]4)c3)cc2)c1 [TCMDC-133188] | 30.15% |
| CCC1CN(CCCn2c3ccccc3c3ccccc32)C(CC)CN1 (stereo not drawn) [TCMDC-138116] | 25.71% |
| OCCN1CCN(Cc2ccc(-c3cccc(-c4nc5ccc(F)cc5[nH]4)c3)cc2)CC1 [TCMDC-133032] | -6.536% |
| COc1ccc(-c2ccc3c(-c4ccc(F)cc4)cnc(N)c3c2)cn1 [TCMDC-134503] | 16.03% |
| O=C(NCC(=O)N1CCC[C@H]1C(=O)O)[C@@H](Cc1ccccc1)NC(=O)[C@@H]1CCCN1C(=O)CCCc1ccc(O)cc1 [TCMDC-141970] ({Butanoyl(4-(4-HOPh))}-P[dF]GP-OH) | -16.67% |
| Cc1cccc(CCCNC(=O)CN(c2cccc(C(F)(F)F)c2)S(=O)(=O)c2ccc(C(F)(F)F)cc2)c1 [TCMDC-136508] | -41.52% |
| Nc1nc(N)c2cc(NS(=O)(=O)c3ccc(-c4ccccc4)cc3)ccc2n1 [TCMDC-135430] | 5.991% |
| COC(=O)[C@@H](NC(=O)[C@H](CC(C)C)Nc1ccc(C#N)c2ccccc12)c1ccc(O)cc1 [TCMDC-136622] | 62.67% |
| NC1=NC2(CCCCC2)N(Cc2ccc(Cl)c(Cl)c2)C(N)=N1 [TCMDC-136304] | -26.78% |
| Cc1[nH]c2ccc(-c3ccc(N(C)C)cc3)cc2c(=O)c1Cl [TCMDC-136188] | 61.07% |
| O=C(Nc1cc(=O)[nH]c2nc(-c3ccccc3)nn12)C1CCCCC1 [TCMDC-125474] | 2.661% |
| N#Cc1ccc(-c2ccc(C(=O)NCC3CCN(CCN4CCC(c5ccc6c(c5OCC(N)=O)CCCC6)CC4)CC3)cc2)cc1 [TCMDC-134563] | 103.8% |
| CC1(C)CCCN(c2ncc(-c3cccc(CNCc4ccccc4O)c3)cn2)C1 [TCMDC-133139] | 32.42% |
| CCCCCOc1ccc(C(O)C(CCC(CN2CCCCCC2)C(O)c2ccc(OCCCCC)cc2)CN2CCCCCC2)cc1 (stereo not drawn) [TCMDC-124174] | 105.7% |
| CCCNCc1ccc(-c2ccc(CN(CCOC)C(=O)c3cnc(C)cn3)cc2)nc1 [TCMDC-141534] | 98.71% |
| COc1cc(C(F)(F)F)cc2[nH]c(CNCCCNc3nc4ccccc4[nH]3)cc12 [TCMDC-140013] | 19.83% |
| O=C(/C=C/c1ccc(Cl)c(Cl)c1)NCCCCCN1CCCC(C(=O)Nc2ccc(Cl)cc2)C1 (stereo not drawn) [TCMDC-136118] | -2.254% |
| CC(C)N1CCN(C(CN2CCN(CCCOc3ccc(-c4ccccc4)cc3)CC2)c2ccc(F)cc2)CC1 (stereo not drawn) [TCMDC-135497] | 69.79% |
| O=S(=O)(NCCN1CCCC1)c1ccc(-c2cccc(CNCc3ccc(F)cc3)c2)cc1F [TCMDC-132275] | 25.81% |
| Nc1ncc(-c2ccsc2)c2ccc(-c3cnc[nH]3)cc12 [TCMDC-135369] | -1.546% |
| O=[N+]([O-])c1cccc(CNCC2CCN(Cc3ccc(O)cc3)CC2)c1 [TCMDC-141212] | 5.704% |
| CCN(CC)CCCN(Cc1ccc(-c2ccc(C(F)(F)F)cc2)cc1)C(=O)Cn1c(SCc2cccc(F)c2F)cc(=O)c2ccccc21 [TCMDC-141175] | 139.9% |
